# Source: PubChem (National Center for Advancing Translational Sciences (NCATS))
# WRN helicase inh: inhibitors of human WRN helicase; hit rate 0.46% among 360,000; WRN helicase unwinding, fluorescent forked duplex, kinetic; Q14191; Potency, µM (series often up to 114 µM), inactives show top-dose activity change, negative = inhibition, most hits filed as inhibitors; further: potency means the concentration at half of the fitted maximal effect; nearly all actives have a fitted effect of over 55% in size
#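 Screening of the MLSMR collection measured strand separation of a quenched forked DNA duplex (100 nM) by 20 nM WRN with 2 mM ATP, all final. Compounds were preincubated with enzyme 15 min at room temperature.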
# BLM helicase inh: blocks DNA unwinding by human BLM helicase; P54132; recombinant BLM DNA unwinding, fluorescence dequenching; Potency, µM (doses to about 56.1 µM), for the others: at the highest dose activity change, negative = inhibition, usual class: inhibitors; hit rate 0.2% among 350,000;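 further: potency means the concentration at half of the fitted maximal effect; plate controls were vehicle for no effect and no enzyme for full effect; nearly all actives have a fitted effect of over 35% in size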
# PI5P4K alpha inh: blocks human PI5P4K alpha kinase activity | max response, % | AID 652105 | PI5P4Kalpha enzyme, ADP-Glo luminescence, 60 min; hits give low values | hit rate 1.2% among 330,000 | P48426; active means max response of -50% or lower; inconclusive means between -30% and -50%; inactive means -30% or higher; further: value at the top dose of about 77 µM
#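 Reactions run in 0.038 M HEPES pH 7.4, 0.28 mM EGTA, 0.1% CHAPS and 5% DMSO, with PI5P4Kalpha, substrate, compound and 5 microM ATP final, one hour at room temperature. Readout is ADP-Glo luminescence.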
# RECQ1 inh: blocks DNA unwinding by human RECQ1 | P46063 | RECQ1 DNA unwinding, red fluorescence kinetic read | Potency, µM (highest dose often 57.3 µM), without a hit: top-dose activity, negative = inhibition, most hits filed as inhibitors | hit rate 0.54% among 240,000 | AID 2549;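 further: potency means the concentration at half of the fitted maximal effect; plate controls were vehicle for no effect and no enzyme for full effect; nearly all actives have a fitted effect of over 30% in size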
#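 50 nM RECQ1T1 preincubated 15 min with compound in Tris pH 8.0 buffer with MgCl2, DTT, Tween-20 and 2.5 ug/ml poly(dI-dC); started with 200 nM TAMRA/BHQ-2 forked duplex and 2 mM ATP. Unwinding read as fluorescence (525/598 nm), two reads 2 h apart.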
# FEN1 inhibitor: blocks human flap endonuclease 1. hit rate 0.35% among 390,000. AID 588795. Recombinant FEN1 flap cleavage, fluorescence, 15 min. Potency, µM (highest dose often 114 µM), without a hit: top-dose activity change, negative = inhibition, most hits filed as inhibitors. P39748; further: potency means the concentration at half of the fitted maximal effect; nearly all actives have a fitted effect of over 65% in size
#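 With each library titrated from low to high concentration, compounds met 10 nM FEN1 for 15 min at room temperature before 50 nM substrate was added; readings at 0 and 15 min fed four-parameter Hill curve fits.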
# APEX1 inh: inhibitors of human APE1 endonuclease | P27695 | Potency, µM (top dose mostly 65.8 µM), for the others: at the top dose activity change, negative = inhibition, usual class: inhibitors | recombinant APE1, TAMRA/BHQ-2 abasic DNA cleavage fluorescence | AID 2517 | hit rate 0.35% among 350,000;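 further: potency means the concentration at half of the fitted maximal effect; plate controls were vehicle for no effect and reference inhibitor for full effect; nearly all actives have a fitted effect of over 55% in size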
# Target sequence (P27695 whole entry, looked up): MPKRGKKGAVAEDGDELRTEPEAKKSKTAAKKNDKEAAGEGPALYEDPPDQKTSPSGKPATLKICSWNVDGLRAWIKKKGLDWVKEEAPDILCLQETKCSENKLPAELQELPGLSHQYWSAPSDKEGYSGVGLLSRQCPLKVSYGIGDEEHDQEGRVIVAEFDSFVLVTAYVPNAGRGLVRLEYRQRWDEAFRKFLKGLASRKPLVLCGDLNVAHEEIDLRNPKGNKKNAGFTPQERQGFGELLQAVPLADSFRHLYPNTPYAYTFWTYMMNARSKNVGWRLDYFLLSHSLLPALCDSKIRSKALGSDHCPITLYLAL
#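 Activity was derived from the fluorescence gain between first and third kinetic reads (60 s intervals, ex 525/em 598 nm) after 50 nM THF-abasic TAMRA/BHQ-2 duplex was added to 0.75 nM APE1 preincubated 15 min with compound.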
# * = called active by the depositor; i = inactive; ? = inconclusive; / = no result given; [ ] = remark or other dose. Only some compounds are listed: those with a hit (about 1.5% of all), similar ones and a draw of the others. Unless noted, the call rests on the fitted dose curve; in most records, active means well fitted curve in the direction sought with a large enough effect; inconclusive means small, poorly fitted or top-dose-only effect, or another doubt; inactive means no such curve, though single readings can be large; an effect the other way counts as inactive or inconclusive. Unless noted, on the % scale 0 is the no-effect control and ±100 the full control effect.
SMILES,WRN helicase inh,BLM helicase inh,PI5P4K alpha inh,RECQ1 inh,FEN1 inhibitor,APEX1 inh
CCCCC(=O)Nc1ccc(C(=O)NNC(=O)c2ccc(C)c(Br)c2)cc1,-6%[11.6 µM],-13%,-10,-9%,-14%,25µM*
COc1ccc(Cl)cc1NC(=O)Cn1c(=O)n2nc(-c3ccccc3)nc2c2ccccc21,/,-8%,/,/,20%,/
Cc1ccc(C)c(NC(=O)Cn2c(=O)n(Cc3ccco3)c(=O)c3oc4ccccc4c32)c1,/,-5%,/,/,13%,/
Fc1ccc(NC(=S)Nc2cccc3cnccc23)cc1,-20%,22µM*,7,i,-10%,-8%
COc1ccc(S(=O)(=O)CC(=O)c2cc3cc(Br)ccc3oc2=O)cc1,?,-14%,-75*,/,?,8%
COc1ccccc1O,6%,-3%,5,-2%,1%,-17%
COc1ccc(-c2ccc(CCC(=O)O)n2CC(=O)Nc2cccc(C(F)(F)F)c2)cc1,/,1%,/,/,12%,/
O=C(O)c1cc(=S)nc[nH]1,-31%,/,-65*,/,-1%,/
CC(=O)N[C@@H](Cc1c[nH]c2ccccc12)C(=O)O,/,-8%,/,-9%,/,0%
COc1cc(/C=N/NC(=O)COc2c(C)cc([N+](=O)[O-])cc2C)ccc1OC(=O)c1ccccc1,0%,-5%,4,28µM*,-4%,8%
Cc1ccc(-c2csc3n[nH]c(=S)n23)cc1,-26%,-1%,-95*,-10%,?,-1%
CS(=O)(=O)c1nsc2nc(=O)c(/C=C3\C=Nc4ccccc43)c(N)n12,-14%,-8%,-72*,i,-2%,-1%
Cc1cc(/C=C(\C#N)C(=O)O)c(C)n1CC1CCCO1 (configuration not stated),2%,-2%,-72*,0%,?,6%
O=C(CSc1nc2ccccc2s1)N1c2ccccc2Sc2ccccc21,-5%,-8%,/,5%,-13%,16%
CCc1ccc(CNc2ncc(-c3cccc(OC)c3)n2C)cc1,/,1%,/,/,?,/
C#CCOCCOCCOCCNc1nc(N2CCN(C(=O)CCCCCCCCCCNC(=O)[C@@H](CCSC)n3cc(CCO)nn3)CC2)nc(N2CCN(C(=O)CCCCCCCCCCNC(=O)[C@H](CCCN=C(N)N)n3cc(C[C@@H](C)CC)nn3)CC2)n1,50µM*,/,-79*,/,20µM*,?
S=C([S-])NCCNC(=S)[S-].[Zn+2],/,/,/,32µM*,/,16µM*
CCOC(=O)c1c(C)oc2nc(C)nc(NCc3cccc(Cl)c3)c12,/,-2%,/,/,-14%,/
